Sampled rows, rich in hits. Any-hit rate of the full collection: about 3.6%.
GALK inhibitor – inhibitors of human galactokinase (GALK) | recombinant GALK, Kinase-Glo ATP luminescence, 1 h | 44,000 tested, under 10 active | Potency, µM (titrated, usually from 57.5 µM), inactives show top-dose activity, negative = inhibition, actives largely listed as inhibitors;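 also: plate controls were full GALK reaction for no effect and reaction lacking GALK for full effect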
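5 nM GALK; 35 uM ATP; 100 uM D-galactose; 20 mM HEPES pH 8.0, 5 mM MgCl2, 60 mM NaCl, 1 mM DTT, 0.01% BSA; 1 h RT; Kinase-Glo Plus luminescence.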
HTT-AS promoter – activators of huntingtin-antisense promoter activity | AID 1508624 | 0.24% of 48,000 active | Potency, µM (doses to about 57.5 µM), inactives show at the highest dose activity change, positive = activation, usual class: activators | HEK293 HTT-AS promoter firefly luciferase reporter, 24 h; response scale: percent change from vehicle, -100% = no light; also: potency is read from the fitted curve at half-maximal effect; nearly all actives have a fitted effect of over 55% in size
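HEK293 cells carrying firefly luciferase reporters were seeded at 2,500 per well in Opti-MEM and cultured for 24 h. They were then treated with compounds at up to 57.5 uM final for 24 h at 37 degrees C before Dual-Glo luminescence readout.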
B2AR arrestin ag – ADRB2 beta-arrestin recruitment; P07550; Potency, µM (titrated, usually from 46.1 µM), most hits filed as activators; 44,000 tested, under 10 active; HTLA Tango cells, beta-arrestin recruitment, luciferase luminescence, 18 h; AID 1347077;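 also: potency is read from the fitted curve at half-maximal effect; 0% = DMSO and full agonism = EC100 isoproterenol or metaproterenol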
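Tango cells (recombinant beta2-AR, beta-arrestin, tTA-driven luciferase), 1500/well in DMEM 1% FBS, treated 18 h at 37 °C with compounds up to 46 µM; luciferin mix added, luminescence read after 15 min; %activity curves fitted and curve-classed.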
GPR32 ag – activates human resolvin D1 receptor GPR32; O75388; CHO-K1 GPR32 beta-arrestin PathHunter luminescence, 90 min; zero percent set by DMSO-only wells; activation, % at 76.9 µM; 2.5% of 48,000 active;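 active = activation of at least 60% and not above a set upper limit, about 1 call in 100 departs from these limits; inconclusive = activation of 40% to 60%, or above that upper limit; inactive = activation under 40%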; also: 0% is about no effect
Target sequence (O75388 whole entry, looked up): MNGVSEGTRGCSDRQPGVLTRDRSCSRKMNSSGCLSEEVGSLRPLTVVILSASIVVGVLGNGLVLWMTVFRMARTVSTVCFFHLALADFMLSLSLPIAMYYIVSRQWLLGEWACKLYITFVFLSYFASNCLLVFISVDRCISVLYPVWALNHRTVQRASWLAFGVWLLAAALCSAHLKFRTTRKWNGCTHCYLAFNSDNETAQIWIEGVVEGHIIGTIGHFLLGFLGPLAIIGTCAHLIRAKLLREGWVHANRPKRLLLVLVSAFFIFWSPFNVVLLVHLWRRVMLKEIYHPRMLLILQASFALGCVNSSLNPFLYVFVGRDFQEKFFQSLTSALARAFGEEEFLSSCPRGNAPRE
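Step 1: seed CHO-K1 GPR32 beta-arrestin cells, 2,500/well, overnight at 37 °C. Step 2: add compounds, 90 min at 37 °C. Step 3: detection reagent, 1 h ambient, then luminescence.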
HTT prom inh – inhibitors of huntingtin promoter activity; HEK293 HTT promoter firefly luciferase reporter, 24 h; Potency, µM (series often up to 57.5 µM), inactives show at the top dose activity change, negative = inhibition, actives largely listed as inhibitors; 0.93% of 48,000 active; AID 1508623; also: potency is read from the fitted curve at half-maximal effect; nearly all actives have a fitted effect of over 50% in size
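Firefly luciferase signal from promoter-reporter HEK293 cells was scaled between vehicle (0%) and zero RLU (-100%). Compounds were tested at final concentrations of up to 57.5 uM over 24 h at 37 degrees C. PTC124 at 50 uM final served as control inhibitor.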
TSG101-PTAP inh – inhibitors of HIV-1 PTAP binding to human TSG101, validation; Q99816; Fluorescence polarization, FITC-PTAP peptide/Tsg101, 20 min; Potency, µM (doses to about 115 µM), most hits filed as inhibitors; 44,000 tested, under 10 active; AID 1347069; also: potency is read from the fitted curve at half-maximal effect; 0% is about no effect
Target sequence (Q99816 whole entry, looked up): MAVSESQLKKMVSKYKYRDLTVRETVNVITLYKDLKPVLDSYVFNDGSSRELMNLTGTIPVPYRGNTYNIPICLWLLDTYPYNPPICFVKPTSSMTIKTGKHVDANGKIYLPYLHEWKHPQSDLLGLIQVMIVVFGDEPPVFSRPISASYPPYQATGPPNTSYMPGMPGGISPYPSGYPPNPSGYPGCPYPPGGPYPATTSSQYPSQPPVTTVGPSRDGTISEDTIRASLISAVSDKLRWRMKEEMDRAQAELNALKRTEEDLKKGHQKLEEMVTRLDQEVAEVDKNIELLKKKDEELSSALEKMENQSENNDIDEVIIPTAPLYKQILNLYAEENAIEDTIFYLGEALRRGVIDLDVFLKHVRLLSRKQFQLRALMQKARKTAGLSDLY
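The Tsg101 binding domain, at 10 uM final, is mixed with compound and a FITC peptide bearing the PTAP motif (50 nM final). After 20 min at r.t., polarization is measured; actives defined by CRC class, efficacy cut-off 60% inhibition.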
The depositor's hits bear a star; i = inactive; u = inconclusive; x = no result given; [ ] = remark or other dose. Unless noted, calls follow the shape of the dose curve; as a rule, active = well fitted curve in the direction sought with a large enough effect; inconclusive = small, poorly fitted or top-dose-only effect, or another doubt; inactive = no such curve, though single readings can be large; an effect the other way counts as inactive or inconclusive.

SMILES	GALK inhibitor	HTT-AS promoter	B2AR arrestin ag	GPR32 ag	HTT prom inh	TSG101-PTAP inh
CCN(CC)CCOc1ccc(C(O)(Cc2ccc(Cl)cc2)c2ccc(C)cc2)cc1 (stereo not given)	x	-5.0%	x	63.1*	5.6%	x
COc1cc(CN(C(=O)COc2ccc(C)cc2)c2ccccn2)cc(OC)c1OC	u	-29.9%	i	-6.6	u	i
COc1ccccc1C(=O)N1CCC(c2noc(-c3ccc(S(=O)(=O)N4CCCC4)cc3)n2)CC1	4.0%	-41.4%	i	9.0	25.1µM*	i
CCCCCCOC(=O)NC(=N)c1ccc(NCc2nc3cc(C(=O)N(CCC(=O)OCC)c4ccccn4)ccc3n2C)cc1	x	-29.7%	x	-19.5	-20.2%	x
COc1ccc(Cn2c(CO)cnc2SCc2ccc(F)cc2)cc1	-0.8%	-31.6%	i	u	31.6µM*	i
COc1ccc(CNC(=O)c2ccc(-c3nc(CS(=O)c4ccc(C)cc4)c(C)o3)cc2)cc1 (stereo not given)	0.0%	-30.2%	i	69.7*	u	i
COc1ccc(S(=O)(=O)Nc2cccnc2Nc2ccc(O)cc2)cc1	x	-37.1%	x	x	u	x
N[C@@H](CC(=O)N1CCn2c(nnc2C(F)(F)F)C1)Cc1cc(F)c(F)cc1F	x	-2.7%	x	x	4.4%	x
CCOc1ccc(NC(=O)Cn2nnc(C(=O)NCCc3ccccc3)c2N)cc1	-0.1%	-16.2%	i	87.7*	-26.9%	i
Oc1c(C(c2ccccc2Cl)N2CCN(Cc3ccccc3)CC2)sc2nc(-c3ccco3)nn12 (stereo not given)	-3.6%	-11.2%	i	94.3*	-10.3%	i
CCOc1ccc(NS(=O)(=O)c2ccc3[nH]c4c(c3c2)CCCCC4)cc1	0.9%	7.3%[11.5 µM]	i	65.6*	u	i
COc1cccc(CNC(=O)c2ccc(-c3nc(CS(=O)(=O)c4ccccc4)c(C)o3)cc2)c1	1.3%	-36.0%	i	-7.9	u	i
CCOC(=O)c1noc2ncn(CC(=O)Nc3cccc(C(F)(F)F)c3)c(=O)c12	1.7%	-11.7%	i	64.8*	-4.8%	i
Cc1cccc(C(=O)Nc2ccc3oc(-c4ccncc4)nc3c2)c1	0.0%	-19.1%	i	72.0*	u	i
CCOC(=O)Cc1ccc(NC(=O)n2ncc3cc(Cl)ccc32)cc1	0.5%	-91.3%	i	7.6	0.251µM*	i
CCc1ccc(-n2c(=O)c3c4c(sc3n(CC(=O)NCCCOC)c2=O)CCC4)cc1	1.9%	-15.7%	i	-19.2	-15.5%	i
Nc1nccc(-c2ccc3noc(-c4ccc(Cl)cc4)c3c2)n1	x	-24.0%	x	x	u	x
Cc1ccc(C2C=C(c3ccccc3)Nc3nc(NS(=O)(=O)c4ccc(C)cc4)nn32)cc1 (stereo not given)	1.7%	-11.3%	i	93.9*	-3.2%	i
Cc1nn(C)c2c1c(C(F)(F)F)cc(=O)n2CC(=O)Nc1ccc(F)cc1F	0.7%	-29.4%	i	-5.5	-29.7%	i
O=C(CSc1cn(CCNC(=O)c2cccc(C(F)(F)F)c2)c2ccccc12)Nc1ccc2c(c1)OCCO2	7.5%	-47.2%	i	111.8*	u	i
Cc1ccc(C)c(N2CCN(C(=O)CCNS(=O)(=O)c3ccc4c(c3)CCN4C(=O)C3CC3)CC2)c1	-0.1%	-44.7%	i	48.7	u	i
Cc1ccc(C(=O)c2cn(Cc3c(F)cccc3Cl)c3nc(C)ccc3c2=O)cc1	-0.2%	-22.7%	i	82.2*	-15.8%	i
COc1cc(-c2nc3ccc(Cl)cn3c2Nc2ccc3c(c2)OCCO3)ccc1O	-6.1%	-9.3%	i	-19.3	18.1%	i
Cc1cc2ccccc2n1CCNC(=O)c1cccc(Cl)c1	1.3%	-16.7%	i	116.0*	-20.8%	i
COc1ccc(N2CCN(C(=O)C3CCCN(S(=O)(=O)c4ccc5c(c4)CCCN5C(C)=O)C3)CC2)cc1 (stereo not given)	1.9%	-46.6%	i	2.7	u	i
SMILES	GALK inhibitor	HTT-AS promoter	B2AR arrestin ag	GPR32 ag	HTT prom inh	TSG101-PTAP inh
COCCNc1nc(NCc2ccccc2OC)c2cnn(C)c2n1	-1.2%	-22.9%	i	1.9	u	i
O=C(CN(c1cccc(C(F)(F)F)c1)S(=O)(=O)c1ccccc1)Nc1cccc(Cl)c1	0.4%	-40.1%	i	21.9	28.2µM*	i
CCOC(=O)Cc1ccc(NC(=O)n2ncc3c(C)cccc32)cc1	6.3%	x	i	44.5	x	i
COc1cccc(NC(=O)CC2C(=O)OCCN2Cc2ccccc2)c1 (stereo not given)	8.3%	-23.8%	i	4.8	-39.6%	i
Cc1ccccc1Cn1c(SCc2ccc(C(=O)N3CCCCC3)cc2)nc2ccncc21	-1.4%	-12.5%	i	1.2	u	i
CCOc1ccccc1CNC(=O)c1ccc2nc(N3CCC(C)CC3)sc2c1	-10.0%	-53.6%	i	5.4	1.78µM*	i
Cc1ccc2c(c1)N(C(=O)c1ccc(F)cc1)C(C)(C)CC2(C)c1ccccc1 (stereo not given)	2.1%	-28.7%	i	9.2	28.2µM*	i
O=C(C=CC#Cc1cccc(NS(=O)(=O)c2ccccc2)c1)NO	x	-17.2%	x	x	-38.1%	x
CN[C@@H](C)C(=O)N[C@H]1CN(C(=O)CC(C)C)CC[C@H]2CC[C@@H](C(=O)NC(c3ccccc3)c3ccccc3)N2C1=O	x	-31.8%	x	x	-18.5%	x
CC(=O)Nc1cccc(-n2c(=O)n(C3CC3)c(=O)c3c(Nc4ccc(I)cc4F)n(C)c(=O)c(C)c32)c1	x	3.6%	x	x	9.9%	x
O=C(Nc1cccc(F)c1)c1ccc(-c2ccccc2)s1	7.2%	u	i	68.3*	27.8%	i
O=c1[nH]c2ccc(NCc3ccc(-c4ccccc4F)o3)cc2[nH]1	-5.8%	-60.1%	u	-1.3	28.2µM*	i
Oc1c(I)cc(I)c2cccnc12	x	-4.3%	x	-44.8	-2.2%	x
COc1ccc(NS(=O)(=O)c2ccc3[nH]c4c(c3c2)CCCC4)cc1Cl	-2.8%	-35.2%	i	89.6*	-19.1%	i
CCOc1ccc(CCNC(=O)c2ccc(-c3nc(CSc4ccc(C)cc4)c(C)o3)cc2)cc1	-2.2%	-35.0%	i	-7.9	-23.9%	i
COc1ccc(NC(=O)c2nnn(CC(=O)Nc3ccc(C)c(C)c3)c2N)cc1OC	3.2%	-40.1%	i	91.0*	u	i
COCCCNC(=O)Cn1c(=O)n(-c2ccc(Cl)cc2)c(=O)c2c3c(sc21)CCCCC3	3.6%	-10.3%	i	60.1*	-11.6%	i

Assay outcomes from PubChem.
